D1 antag = human D1 dopamine receptor antagonism. P21728. HEK293 TREx D1 cells, calcium flux, dopamine EC80; active compounds read low. activity change, negative = inhibition, % at 10 µM. 360,000 tested, 3.2% active. AID 504652; in the data active = activity change below about -30%; also: % is scaled to controls: 0 for no effect and ±100 for the full control effect
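Inducible Hek293 Trex D1 cells (tetracycline, overnight, 30 C). Calcium dye 30–90 min RT. Antagonist mode: EC80 dopamine added after 180 s compound read.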
D1 ag = activates the human D1 dopamine receptor; P21728; HEK293 T-REx D1 cells, calcium flux, agonist mode; activation, % at 2 µM; 360,000 tested, 1% active; AID 504660; also: 0% is about no effect
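Agonism was scored from calcium flux recorded over 180 s (1 read/s) after pintool compound addition, following a 10-cycle baseline. Cells were inducible force-coupled HEK293 TREx D1, plated overnight at 30 C and loaded with no-wash calcium dye.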
D1 PAM = human D1 dopamine receptor positive modulation. HEK293 TREx D1 cells, calcium flux, dopamine EC20 potentiation. potentiation, % at 10 µM. 360,000 tested, 0.036% active. AID 504651; in the data active = potentiation above about 30%; also: 0% is about no effect
TRHR enhancer = allosterically enhances the human TRH receptor | P34981 | TRHR cells, fluo-8 calcium fluorescence, EC20 TRH enhancement | enhancement, % at 2 µM | 360,000 tested, 0.66% active; in the data active = enhancement above about 30%; also: 0% is about no effect
Target sequence (P34981 whole entry, looked up): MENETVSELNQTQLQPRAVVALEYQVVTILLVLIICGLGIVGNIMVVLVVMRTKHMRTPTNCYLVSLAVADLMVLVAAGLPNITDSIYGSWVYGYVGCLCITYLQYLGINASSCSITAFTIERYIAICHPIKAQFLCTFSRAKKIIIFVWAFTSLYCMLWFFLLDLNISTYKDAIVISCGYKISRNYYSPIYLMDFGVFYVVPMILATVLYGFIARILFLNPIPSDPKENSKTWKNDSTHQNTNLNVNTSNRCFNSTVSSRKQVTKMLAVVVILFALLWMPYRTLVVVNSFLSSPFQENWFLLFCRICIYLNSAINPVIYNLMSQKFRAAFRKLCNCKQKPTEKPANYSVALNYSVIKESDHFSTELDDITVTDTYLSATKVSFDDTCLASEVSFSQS
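TRHR-expressing cells loaded with fluo-8 calcium dye were read kinetically (ex 480/em 530) during compound addition, then stimulated with an EC20 of TRH (10 nM final). Enhancement of the Gq-mediated intracellular calcium response was scored.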
TRHR agonist = activates the human TRH receptor | activation, % at 2 µM | TRHR cells, calcium flux fluo-8, FDSS agonist mode | P34981 | AID 493084 | 360,000 tested, 0.18% active; also: 0% is about no effect
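In this calcium-flux screen, cells bearing human TRHR are dye-loaded with fluo-8, baselined for 10 cycles, then exposed to library compounds; positive kinetic calcium responses during the agonist phase mark hits, with TRH as control.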
* = called active by the depositor. Most compounds without a hit are left out; they make up all but 4.6% or so of the library. Rule as the data show it, unless noted: active = activation above about 30%; inactive = the rest.

SMILES	D1 antag	D1 ag	D1 PAM	TRHR enhancer	TRHR agonist
CCn1c(=O)c(-[n+]2ccccc2)c(O)c2ccccc21	-35.4*	1.9	2.5	-3.2	-0.9
COc1ccc(Br)c2c1-c1nc(NC(=O)c3ccccc3SC)sc1C2	-36.2*	-1.5	-8.2	-9.1	-1.0
COc1cccc(C2CC(=O)Nc3c2c(=O)nc2c(C)cccn32)c1 (stereo not given)	15.3	-0.2	-3.4	-1.6	0.8
CCCCc1ccc(C(=O)Nc2ccc3nc(N4CCN(CC)CC4)cc(C)c3c2)cc1	-58.8*	4.8	-0.9	-1.2	-0.1
O=C1CCCC2=C1C(c1ccc(O)c(Br)c1)C1=C(CCCC1=O)N2c1ccccc1	-36.5*	9.5	0.6	-5.4	0.2
CCOC(=O)c1ccc(N2C(=O)c3n[nH]c(-c4ccco4)c3C2c2ccccc2OC)cc1 (stereo not given)	1.8	2.7	11.8	9.4	1.7
CN(C)CC/C=C1/c2ccccc2COc2ccccc21	-74.5*	8.6	-3.5	-3.1	0.6
CCOC(=O)c1c(C)sc(-c2c(-c3ccccc3)[nH]c3[nH]c(=O)[nH]c(=O)c23)c1O	-2.1	39.5*	-0.1	0.1	-0.6
CCOC(=O)c1[nH]c(C)c(C(=O)NC2CCCCC2)c1C	-88.6*	0.3	-5.2	1.7	0.2
Cc1cccc(NC(=O)Cn2c(=O)n(CCCCCC(=O)NCc3ccccc3)c(=O)c3sccc32)c1	-9.0	3.5	-1.1	-4.4	-0.7
Cc1cccc(C[C@H](C(=O)O)N2C(=O)c3ccc(C(=O)O)cc3C2=O)c1	-31.8*	1.7	-4.4	-2.7	0.4
Cc1ccc([N+](=O)[O-])c(Oc2ncnc3c2oc2ccccc23)c1	-10.3	-0.3	-1.0	3.8	-0.6
Cc1ccc(-c2nnc(SCC(=O)N3CCCC3)o2)cc1	0.2	2.3	-2.4	-9.1	-0.3
CC(Oc1ccc(Cl)cc1)C(=O)NNC(=S)NC(=O)c1ccco1 (stereo not given)	-8.4	44.0*	-2.7	-2.5	0.0
CCN(CC)C(=O)c1sc2c(c1C)c(=O)n(Cc1ccccc1)c(=O)n2CC(=O)Nc1ccc(OC)cc1	-34.8*	6.5	1.4	-8.6	5.6
Cc1c(NC(=O)/C(C#N)=C/c2ccc(-c3cc(Cl)ccc3Cl)o2)c(=O)n(-c2ccccc2)n1C	-16.8	3.3	-8.9	33.7*	-0.3
COc1cccc(NC(=S)NNC(=O)Cn2nc([N+](=O)[O-])cc2C)c1	0.9	0.5	0.8	40.7*	0.0
COC(=O)c1c(NC(=O)CS(=O)(=O)c2ccc(C)cc2)sc2c1CCCCC2	-18.1	5.5	-5.5	6.0	-1.3
COc1ccccc1N1CCN(C(=O)C(=O)c2c[nH]c3ccccc23)CC1	-30.1*	6.9	3.5	-5.8	1.0
Cn1cc(S(=O)(=O)N2CCCCCC2)cc1C(=O)Nc1ccccc1F	11.6	-1.3	-1.0	-4.2	0.0
CCN1c2ccccc2-c2nc(SCC(=O)Nc3c(C)cc(C)cc3C)ncc2S1(=O)=O	13.1	2.3	1.9	5.9	0.1
COc1ccc(-n2c(/C=C/c3c(C)[nH]c4ccccc34)nc3ccccc3c2=O)cc1	-57.4*	0.5	-2.4	-1.3	-1.8
Cc1ccc(-c2nc(NC(=O)CSc3nc(C)nc4sc5c(c34)CCCC5)ns2)cc1	-3.0	0.0	-4.1	-0.6	0.5
O=[N+]([O-])c1ccc2nc(SCc3cn4ccccc4n3)[nH]c2c1	-16.5	2.5	-0.3	-5.3	-0.3
COc1ccc2c(CC(=O)Nc3ccc(C)cc3)coc2c1	-7.7	3.0	-2.0	6.2	-0.5
SMILES	D1 antag	D1 ag	D1 PAM	TRHR enhancer	TRHR agonist
O=c1cc(/N=C/c2coc3c(ccc4ccccc43)c2=O)[nH]c(=S)[nH]1	-31.5*	6.8	0.7	-1.0	-0.3
Cc1ccc(N2C(=O)N(CC(=O)N(C)Cc3ccccc3)C(=O)C2C)cc1 (stereo not given)	-55.0*	38.7*	-1.4	11.3	-0.3
Cc1ccccc1NC(=O)Cn1c(=O)n(Cc2ccco2)c(=O)c2cccnc21	3.4	0.5	-4.4	-4.1	-0.4
COCCNC(=O)c1c(N)n(CCCn2ccnc2)c2nc3ccccc3nc12	-47.2*	1.5	-8.9	17.0	-0.3
Cn1c(NC(=O)c2cc(-c3ccc4c(c3)OCO4)nc3ccccc23)cc(=O)n(C)c1=O	-30.5*	3.5	1.0	14.3	-0.1
Cc1ccccc1OC(=O)CSc1nnc(-c2ccc3c(c2)OCO3)o1	6.7	-0.8	-2.4	-3.0	-0.1
CCC(=O)N1CCc2cc(Br)cc(S(=O)(=O)CCC(=O)NCCc3cccc(C)c3)c21	1.7	-0.9	-5.5	0.7	-1.2
O=[N+]([O-])c1cccc(P(=O)(O)c2cccc([N+](=O)[O-])c2)c1	5.5	0.6	-4.7	31.3*	0.7

High-throughput results from PubChem.
